Assay results: PubChem BioAssay (NCATS)
Inconclusive results are not listed. Active and inactive are the calls of the source. Unless noted, calls come from the whole dose curve; as a rule, active = well fitted curve in the direction sought with a large enough effect; inconclusive = small, poorly fitted or top-dose-only effect, or another doubt; inactive = no such curve, though single readings can be large; an effect the other way counts as inactive or inconclusive.

Columns and labels:
[1] = Cell Viability - BJ (AID 421; calls by dose curve;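 note: potency is the fitted concentration of half-maximal effect; cells exposed to compound for 40 hours at 37 °C before readout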); settings: BJ fibroblast viability, qHTS
Procedure, shortened: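 Normal human BJ foreskin fibroblasts, 1500/well in complete medium, treated 40 hr at 37 °C. Cellular ATP by CellTiter-Glo luminescence; normalized to DMSO and 100 uM tamoxifen, AC50 from Hill fit.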

[2] = Cell Viability - Hek293 (AID 427;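 active = compounds whose dose-response curve shows a full or clear partial loss of cell viability, called from curve shape rather than a numeric limit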;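 note: potency is the fitted concentration of half-maximal effect; cells exposed to compound for 40 hours at 37 °C before reading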); settings: qHTS
Procedure, shortened: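 HEK293 cells in complete medium were exposed to compound for 40 hr at 37 °C, then cellular ATP was read by CellTiter-Glo luminescence. Data were normalized to DMSO (basal) and 100 uM tamoxifen (100% inhibition), and AC50 came from Hill fits.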

[3] = Cell Viability - HepG2 (AID 433; calls by dose curve;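 note: potency is the fitted concentration of half-maximal effect; potency for ATP loss meaning cytotoxicity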); settings: qHTS
Procedure, shortened: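 ATP luminescence (CellTiter-Glo) after 40 h compound exposure, 37 °C, HepG2, 1500 cells/well, complete medium. Normalized: DMSO = basal, 100 uM tamoxifen = 100% inhibition. AC50 via standard Hill equation.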

[4] = Cell Viability - MRC5 (AID 434; calls by dose curve;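 note: potency is the fitted concentration of half-maximal effect; potency reflects cytotoxicity seen as loss of intracellular ATP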); settings: MRC5 lung fibroblast viability, qHTS
Procedure, shortened: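 MRC5 normal human lung fibroblasts, 1500 cells/well, exposed to compound for 40 hr at 37 C. Cellular ATP was read by CellTiter-Glo luminescence; data normalized to DMSO and 100 uM tamoxifen, with AC50 from Hill fits.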

[5] = Cell Viability - SK-N-SH (AID 435; calls by dose curve; note: potency is the fitted concentration of half-maximal effect); settings: SK-N-SH neuroblastoma cell viability qHTS
Procedure, shortened: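 CellTiter-Glo ATP luminescence, 20 min RT read; cells pre-plated 5 hr, compound 40 hr at 37 °C, 1500 cells/well, complete medium. Normalized DMSO = 0, 100 uM tamoxifen = 100% inhibition; Hill-fit AC50.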

[6] = target: Mitogen-activated protein kinase 10 (Mus musculus) (UniProt Q61831); assay: JNK3 AlphaScreen Assay (AID 530; active = well fitted curve in either direction with a large enough effect, not every such curve was filed as active;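 note: kinase came from lysate of stimulated human HepG2 cells; signal reports phosphorylation of biotinylated GST-cJun 1-79 at Ser73 with 10 µM ATP; % is set by controls: 0 for no effect and ±100 for the full control effect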); settings: JNK3 lysate, c-Jun phosphorylation; series mostly up to 57.1 µM
Procedure, shortened: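 Pre-activated (IL-1β/TNFα) JNK3 in HepG2 lysates phosphorylates biotin-GST-cJun(1-79), 10 uM ATP; anti-phospho-cJun(Ser73) AlphaScreen read at room temperature, pH 7.6 Tris buffer. Compounds pre-incubated 15 min as titrations.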

[7] = Cell Viability - NIH 3T3 (AID 541); settings: NIH 3T3 cell viability, qHTS; activity change, negative = cytotoxicity: at 92.2 µM (top of the series);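 note: plate controls were DMSO alone for no effect and tamoxifen positive control for full effect; nearly all actives have a fitted effect of over 25% in size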
Procedure, shortened: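 Luminescent ATP signal (CellTiter-Glo) served as the viability read-out after NIH 3T3 cells were exposed to compounds over a concentration range for 40 hr at 37 °C. Hill-equation modelling of concentration-response data gave AC50.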

[8] = Cell Viability - HUV-EC-C (AID 542); settings: HUV-EC-C endothelial cell viability, qHTS; series mostly up to 92.2 µM; note: % is set by controls: 0 for no effect and ±100 for the full control effect; nearly all actives have a fitted effect of over 35% in size
Procedure, shortened: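 qHTS cytotoxicity: HUV-EC-C, 1000 cells/well, 5 hr settle, compound 40 hr 37 °C, CellTiter-Glo, luminescence. AC50 via Hill equation.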

[9] = Cell Viability - H-4-II-E (AID 543); settings: H-4-II-E rat hepatoma viability; series mostly up to 92.2 µM; note: % is set by controls: 0 for no effect and ±100 for the full control effect; nearly all actives have a fitted effect of over 35% in size
Procedure, shortened: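 Luminescent ATP signal (CellTiter-Glo) served as the viability read-out, with cytotoxicity seen as a concentration-dependent ATP drop. Cells were treated for 40 hours in complete medium. AC50 values derive from Hill-equation modelling.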

[10] = Cell Viability - SH-SY5Y (AID 544); settings: SH-SY5Y neuroblastoma cell viability; series mostly up to 92.2 µM; note: nearly all actives have a fitted effect of over 55% in size
Procedure, shortened: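 Luminescent ATP read-out (CellTiter-Glo) measures loss of viable SH-SY5Y neuroblastoma cells after 40 hr compound exposure at 37 °C. AC50 values derive from standard Hill modelling of qHTS concentration-response data.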

[11] = Cell Viability - Renal Proximal Tubule (AID 545); settings: renal proximal tubule cells viability, primary cells of rat origin; at 91.7 µM (top of the series); note: nearly all actives have a fitted effect of over 40% in size
Procedure, shortened: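 Rat kidney proximal tubule cells, freshly isolated; 1000 cells/well, 5 hr settle, compound 40 hr 37 °C. CellTiter-Glo 20 min RT, luminescence read. AC50 by standard Hill fit.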

[12] = Cell Viability - Mesenchymal (AID 546); settings: mesenchymal cells viability, qHTS; activity change, negative = cytotoxicity: at 91.7 µM (top of the series);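 note: cells exposed to compound for 40 hours before reading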
Procedure, shortened: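 Human kidney mesenchymal cells from normal renal glomeruli, 1000 cells/well, rested 5 hr at 37 °C, then treated 40 hr at 37 °C in complete medium. Cellular ATP read by CellTiter-Glo luminescence; AC50 from Hill-equation fits.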

[13] = Cellular Toxicity (caspase-3) HepG2 (AID 654); settings: HepG2 caspase-3 activation, luminescence, 0% = DMSO only, 100% = tamoxifen; series mostly up to 92.2 µM;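 note: cells exposed to compound for 16 hours before reading; 0% = DMSO alone and 100% = caspase signal from 100 µM tamoxifen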
Procedure, shortened: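 Cells plated 5 hr at 37 °C, compound added, incubated 16 hr at 37 °C. Caspase-Glo 3/7 reagent followed, 20 min at room temperature, then luminescence read. Activation scored as signal increase; AC50 from Hill fit.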

[14] = Cellular Toxicity (caspase-3) Jurkat (AID 655); settings: Jurkat caspase-3 activation, luminescence, DMSO = 0%, tamoxifen = 100%; at 92.2 µM (top of the series);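 note: cells exposed to compound for 16 h at 37 °C before reading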
Procedure, shortened: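 Luminescent caspase-3/7 readout (aminoluciferin substrate cleavage) in human T-cell leukemia Jurkat cells after 16 hr compound exposure. Concentration-response normalized to DMSO and 100 uM tamoxifen; AC50 by standard Hill equation.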

[15] = Cellular Toxicity (caspase-3) BJ (AID 658); settings: BJ fibroblasts, luminescence, normalized: DMSO 0%, staurosporine 100%; series mostly up to 91.7 µM
Procedure, shortened: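 BJ human foreskin fibroblasts, 1000 cells/well, treated 16 hours at 37 °C in complete medium; caspase 3/7 activity by Caspase-Glo luminescence after 1 hr at room temperature. Normalized to DMSO and 10 uM staurosporine; AC50 from Hill fits.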

[16] = Cellular Toxicity (caspase-3) MRC-5 (AID 659); settings: MRC-5 cells, luminescence, normalized: DMSO 0%, 10 µM staurosporine 100%; series mostly up to 91.7 µM
Procedure, shortened: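 MRC-5 human normal lung fibroblasts, 1500 cells/well, treated 16 h at 37 °C in complete medium. Caspase 3/7 measured by Caspase-Glo luminescence after 1 h at room temperature. Normalized to DMSO and 10 uM staurosporine; AC50 from Hill fit.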

[17] = Cellular Toxicity (caspase-3) Mesangial (AID 660); settings: mesangial cells, normalized: DMSO 0%, 100 µM tamoxifen 100%; series mostly up to 91.7 µM;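 note: combined caspase 3 and 7 activity read by Caspase-Glo luminescence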
Procedure, shortened: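 Mesangial cells, 1000/well, 5 h settle at 37 °C; compound 16 h, 37 °C; Caspase-Glo 3/7 reagent 20 min RT; luminescence. Norm.: DMSO = 0%, tamoxifen 100 uM = 100%. AC50, Hill fit.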

[18] = Cellular Toxicity (caspase-3) SK-N-SH (AID 661); settings: SK-N-SH caspase-3 activation, qHTS, DMSO as zero, staurosporine as full; series mostly up to 91.7 µM
Procedure, shortened: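 Human neuroblastoma SK-N-SH, 1500 cells/well, 5 hr pre-incubation, then compound 16 hr, 37 °C. Caspase-Glo 3/7 reagent, 1 hr RT, luminescence. Norm. to DMSO/10 uM staurosporine; Hill-fit AC50.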

[19] = Cellular Toxicity (caspase-3) H-4-II-E (AID 663); settings: H-4-II-E rat hepatoma; Potency: caspase-3 activation; series mostly up to 92.2 µM;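 note: cells exposed to compound for 16 hr before readout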
Procedure, shortened: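 Rat hepatoma H-4-II-E cells (1500/well) plated 5 hr, then exposed to compound titrations for 16 hr at 37 °C. Caspase-Glo 3/7 luminescence read after 20 min at RT; data normalized to DMSO and 100 uM tamoxifen, AC50 from Hill fits.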

[20] = Cellular Toxicity (caspase-3) Hek293 (AID 664); settings: HEK293 caspase-3 activation, DMSO = 0%, 100 µM tamoxifen = 100%; series mostly up to 92.2 µM;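 note: cells exposed to compound for 16 h at 37 °C before readout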
Procedure, shortened: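 Cells plated, 5 hr at 37 °C; compounds added; 16 hr at 37 °C; Caspase-Glo 3/7 reagent, 20 min RT; luminescence read. Activation expressed relative to DMSO and 100 uM tamoxifen, AC50 by Hill model.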

[21] = Cellular Toxicity (caspase-3) N2a (AID 665); settings: N2a cells, luminescence, normalized: DMSO 0%, 10 µM staurosporine 100%; series mostly up to 92.2 µM;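 note: compound exposure lasted 16 h at 37 °C before readout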
Procedure, shortened: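 N2a cells, 1500/well, 5 h settle at 37 °C; cpd 16 h, 37 °C; Caspase-Glo 3/7, 1 h RT; luminescence. Norm: DMSO = 0, 10 uM staurosporine = 100%. AC50, Hill fit.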

[22] = Cellular Toxicity (caspase-3) NIH 3T3 (AID 666); settings: NIH 3T3 caspase-3 activation, apoptosis/toxicity, 0% DMSO, 100% is 100 µM tamoxifen; series mostly up to 92.2 µM;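 note: caspase signal read after 16 h compound exposure; 0% = DMSO basal and 100% = 100 µM tamoxifen stimulation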
Procedure, shortened: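 Luminescence from aminoluciferin released by caspase-3/7 cleavage of a peptide substrate served as read-out. Mouse fibroblast NIH 3T3 cells were exposed to compounds over a concentration range for 16 hours, and AC50 values came from standard Hill modelling.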

c1ccc2c(c1)[nH]c1ccccc12
inactive: Potency [1] > 92 µM | Potency [2] > 92 µM | Potency [3] > 92 µM | Potency [4] > 92 µM | Potency [5] > 92 µM | Potency [6] | Potency [7] | outcome [8] | Potency [9] | Potency [10] | activity change, negative = cytotoxicity [11] -10.3% | activity change, negative = cytotoxicity [12] -7.62% | outcome [13] | caspase-3 activation [14] 0.344% | outcome [15] | outcome [16] | outcome [17] | outcome [18] | Potency [19] | outcome [20] | outcome [21] | outcome [22]
